This is a sample that favours compounds with a hit; in the whole collection about 10% have one here.
KinaseGlo FLuc = Counterscreen for Luciferase (Kinase-Glo TM) Inhibition; Luciferin 4-monooxygenase (Photuris pensylvanica), Q27757; Potency, µM (series often up to 38.3 µM), for inactives: at the highest dose activity change, negative = inhibition, most hits filed as inhibitors; 0.28% of 200,000 active; Kinase-Glo luciferase, ATP luminescence, 8 min; AID 1379, 2008; active = well fitted inhibition curve with a large enough effect; inconclusive = small, poorly fitted or top-dose-only effect; note: potency is the fitted concentration of half-maximal effect; nearly all actives have a fitted effect of over 60% in size
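Recombinant Kinase-Glo luciferase, 10 uM ATP (linear range), luciferin; imidazole pH 7.2 / KCl / MgCl2 / Tween / BSA buffer; 8 min RT; luminescence.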
PNC assembly inh = High Content Assay for Compounds that inhibit the Assembly of the Perinucleolar Compartment; PC3M PTB-GFP, PNC prevalence imaging, 16 h; stronger effect = lower value; activity change (PNC), negative = inhibition, % at 10 µM; AID 2417, 2010; 3.1% of 140,000 active;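 active = readout at or below -70, meaning at least 70% loss of cells showing the perinucleolar compartment, a nuclear body marking cancer cells; inconclusive = readout between -30 and a set limit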;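 note: plate controls were DMSO wells for no effect and camptothecin positive control wells for full effect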
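Read-out is percentage of cells bearing a perinucleolar compartment, from automated 20x imaging of fixed, Hoechst-stained PC3M PTB-GFP cells. Cells were seeded 4 h, then exposed 16 h to compound (23 nl of library stock) in duplicate plates.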
Lamin A splicing = qHTS Assay for Modulators of Lamin A Splicing; HeLa LMNA splicing GFP/RFP minigene ratio, 48 h; Potency, µM (highest dose often 46.1 µM), without a hit: at the top dose ratio change, negative = inhibition, usual class: inhibitors; 0.01% of 200,000 active; AID 1487, 2009; active = well fitted inhibition curve with a large enough effect in the signal ratio, with a control signal flat, not every such curve was filed as active; inconclusive = small, poorly fitted or top-dose-only effect, or effect the other way, or a change in a side signal; the % refers to the signal ratio; note: potency is the fitted concentration of half-maximal effect
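S3 HeLa stable clones carrying a lamin A-EGFP splicing minigene plus DsRed2 were seeded at 600 cells/well in Opti-MEM with 2% FBS, pin-dosed and incubated 48 h at 37°C. Acumen cytometry (488 nm) gave the GFP/RFP total-intensity ratio.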
HPGD inh = qHTS Assay for Inhibitors of HPGD (15-Hydroxyprostaglandin Dehydrogenase) | 15-hydroxyprostaglandin dehydrogenase [NAD(+)] (Homo sapiens), P15428 | purified HPGD, NADH fluorescence kinetic, PGE2 substrate | Potency, µM, for inactives: at the top dose activity change, negative = inhibition, most hits filed as inhibitors | 4.3% of 150,000 active | AID 894, 2007; note: potency is the fitted concentration of half-maximal effect
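20 nM HPGD preincubated 15 min at room temperature with compound in 50 mM Tris-HCl pH 8, 0.01% Tween 20. Started with 1 mM NAD+ and 30 uM prostaglandin E2; NADH fluorescence (360/450 nm) read 5 times over 30-s intervals, last minus first.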
ALDH1A1 block = qHTS Assay for Inhibitors of Aldehyde Dehydrogenase 1 (ALDH1A1); Potency, µM (titrated, usually from 75.3 µM), without a hit: top-dose activity, negative = inhibition, usual class: inhibitors; 7.3% of 220,000 active; Purified ALDH1A1, NADH fluorescence, propionaldehyde substrate; AID 1030, 2008; Aldehyde dehydrogenase 1A1 (Homo sapiens), P00352;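 note: potency is the fitted concentration of half-maximal effect; plate controls were no enzyme wells and a reference inhibitor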
Target sequence (P00352 whole entry, looked up): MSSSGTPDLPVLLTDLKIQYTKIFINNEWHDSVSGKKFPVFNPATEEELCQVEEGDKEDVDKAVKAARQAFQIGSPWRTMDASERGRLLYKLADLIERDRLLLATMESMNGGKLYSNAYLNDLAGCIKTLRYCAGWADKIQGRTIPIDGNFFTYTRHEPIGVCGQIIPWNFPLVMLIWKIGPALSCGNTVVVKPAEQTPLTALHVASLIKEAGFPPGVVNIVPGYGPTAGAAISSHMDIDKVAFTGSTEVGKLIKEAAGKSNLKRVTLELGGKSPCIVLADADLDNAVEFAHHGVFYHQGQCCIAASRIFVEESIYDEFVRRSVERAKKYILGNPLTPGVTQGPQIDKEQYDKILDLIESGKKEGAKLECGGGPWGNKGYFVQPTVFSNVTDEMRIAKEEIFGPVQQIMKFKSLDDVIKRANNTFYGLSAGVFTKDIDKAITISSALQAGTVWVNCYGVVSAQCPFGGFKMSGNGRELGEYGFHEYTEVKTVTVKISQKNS
The depositor's hits bear a star; ? = inconclusive; . = no result shown; [ ] = dose if it differs, or a comment. Unless noted, calls come from the whole dose curve; as a rule, active = well fitted inhibition curve with a large enough effect (not every such curve was filed as active); inconclusive = small, poorly fitted or top-dose-only effect, or another doubt; inactive = no such curve, though single readings can be large or run the other way. Unless noted, % is set by controls: 0 for no effect and ±100 for the full control effect.

SMILES | KinaseGlo FLuc | PNC assembly inh | Lamin A splicing | HPGD inh | ALDH1A1 block
Cc1cc2oc3c(c(=O)c2cc1C)C(c1ccc(F)cc1)N(CCCN1CCOCC1)C3=O (centres undefined) | 0% | 24 | 2% | -18% | 7.1µM*
CC1CCC(C(=O)NNC(=O)c2cc(-c3ccco3)[nH]n2)CC1 (centres undefined) | -1% | . | . | . | 0%
CCn1c(/C=C2\C(=O)N(C)c3ccccc32)nc2ccccc2c1=O | 1% | ? | ? | 2% | ?
O=C(CCCn1c(=S)[nH]c2ccccc2c1=O)NC1CCCCC1 | 16% | -12 | -2% | 20µM* | -14%
CC(C)CC(=O)NC(=S)Nc1ccc(S(=O)(=O)NC(C)(C)C)cc1 | -4% | -17 | ? | -18% | ?
CSc1ccccc1NC(=O)COc1ccc(Cl)cc1 | 3% | -10 | ? | 28µM* | -13%
CC(C)C[C@@H](CC(=O)N[C@@H](CCCN)CC(=O)N[C@@H]1CCCC[C@H]1C(=O)N[C@H](CC(=O)N[C@@H](CCC(=O)O)CC(=O)O)Cc1c[nH]c2ccccc12)NC(=O)[C@@H]1CCCC[C@H]1N | 5% | . | . | -8% | ?
O=C(COC(=O)c1ccc([N+](=O)[O-])s1)Nc1ncc(C(F)(F)F)cc1Cl | -1% | ? | 2% | -27% | 18µM*
CCN1C(=O)N[C@@H](c2cccs2)C(C(=O)OC)=C1C | 0%[7.66 µM] | . | 16%[9.22 µM] | 0% | -7%[13.5 µM]
Cc1ccc(S(=O)(=O)N2CCC(=O)N(C(COCc3ccccc3)C(C)C)CC2)cc1 (centres undefined) | 4% | 22 | -1% | -6% | ?
Cc1cc(C)nc(SCC(=O)NC2=NC(=O)C(C)S2)n1 (centres undefined) | 5% | ? | 6% | ? | 22µM*
O=C(CSc1nnc(Cn2c(=O)sc3ccccc32)n1-c1ccccc1)NCC1CCCO1 (centres undefined) | -3% | -108* | -3% | -24% | 3%
CCCCOC(=O)Nc1ccc(C(=O)OCCC)cc1 | 14% | 38 | -5% | -23% | -3%
O=C1CC(SCc2nc3ccccc3[nH]2)C(=O)N1c1ccc(F)cc1 (centres undefined) | -2% | ? | 26% | -12% | 28µM*
CCN1CCN(C(=O)c2sc3nc(C)nc(N4CCC(C)CC4)c3c2C)CC1 | -1% | -88* | 16% | -4% | -9%
O=S(=O)(c1cnc(Cl)c(Br)c1)N1CCc2ccccc21 | . | . | . | . | 2.8µM*
O=C(O)CSc1nnc(SCc2cccc3ccccc23)s1 | 17% | 30 | 4% | 16µM* | ?
COC(=O)C1(Cc2ccccc2)C=C2C(=C(C(C)C)C(=O)C2C)CN1 (centres undefined) | -2% | . | . | ? | ?
CCOC(=O)C1C(=O)C=C(c2ccc(C)cc2)CC1c1ccco1 (centres undefined) | -4% | 25 | 17%[0.0737 µM] | -19% | ?
O=C1CSC2(C(=O)N(Cc3c(F)cccc3Cl)c3ccccc32)N1c1ccc(F)c(F)c1 (centres undefined) | . | . | -21%[46 µM] | . | .
Cc1cc(C)cc(C(=N)c2ccccc2Cc2cccc3ccccc23)c1 | -1%[7.66 µM] | . | . | -11% | 4%[13.5 µM]
Cc1cccc(-c2nc(CSc3nc4c(c(=O)[nH]3)CCC4)c(C)o2)c1 | 9% | 56 | ? | 2.8µM* | -2%
CCOC(=O)c1c(NC(=O)c2ccc(N3C(=O)[C@@H]4[C@H](C3=O)[C@H]3C=C[C@@H]4C3)cc2)sc2c1CC(C)CC2 (some centres undefined) | -3% | -125* | -9% | ? | ?
CC(C)n1c(=NC(=O)c2ccco2)c(C#N)cc2c(=O)n3ccccc3cc21 | -1% | -82* | ? | ? | ?
C=CCOC(=O)C(=O)/C=C/c1ccc2c(c1)Cc1ccccc1-2 | . | . | . | . | 1%
SMILES | KinaseGlo FLuc | PNC assembly inh | Lamin A splicing | HPGD inh | ALDH1A1 block
CCCNC(=O)OC[C@@H]1O[C@H](CCO/N=C\C[C@H]2C=C[C@H](OC(C)=O)[C@@H](COC(C)=O)O2)C=C[C@@H]1Oc1ccc(OC)cc1 | . | . | . | . | -3%[13.5 µM]
COc1ccc2cc3cc(C(=O)Nc4cc(OC)c(OC)c(OC)c4)oc3nc2c1 | 0% | -105* | -8% | -27% | ?
Cc1c(-c2ncn[nH]2)sc(C#N)c1-c1ccccc1 | 4% | . | -2%[9.22 µM] | . | 25µM*
Cc1ccc(-n2nnnc2-c2cnn(-c3cccc(F)c3)c2C(F)(F)F)cc1 | -1% | -5 | ? | -3% | ?
O=C(O)CCN1C(=O)/C(=C\c2ccncc2)SC1=S | -1% | . | . | . | -13%
CCc1c(C)nc2ncnn2c1N1CCCC(C(=O)Nc2ccc(NC(C)=O)cc2)C1 (centres undefined) | -5% | 6 | 14% | ? | 13µM*

Screening results (PubChem)
